Inconclusive results are not listed. Where a call stands in place of a potency, no number is given. The source made the active and inactive calls. Calls come from the whole dose curve; as a rule, active = well fitted inhibition curve with a large enough effect; inconclusive = small, poorly fitted or top-dose-only effect; inactive = flat fitted curve, though single readings scatter.
Target: Calcium and integrin-binding protein 1 (Homo sapiens) (UniProt Q99828)
Assay: Primary qHTS for Identification of Calcium Integrin Binding Protein 1 (CIB1) Competitor (AID 1508620);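 note: GST tagged CIB1 binding a fluorescein labelled alphaIIb integrin peptide tracer; top concentration of the series differs between compounds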
Conditions: CIB1-GST / FITC-alphaIIb peptide fluorescence polarization; series mostly up to 114 µM
Method in brief: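 Fluorescence polarization competition: CIB1-GST (1 uM final) preincubated with compound 15 min at room temperature, then FITC-labeled alphaIIb peptide (100 nM final) added for another 15 min. Polarization read at Ex 480/Em 540.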

Chain of Calcium and integrin-binding protein 1 (Homo sapiens) (Q99828 whole entry, looked up): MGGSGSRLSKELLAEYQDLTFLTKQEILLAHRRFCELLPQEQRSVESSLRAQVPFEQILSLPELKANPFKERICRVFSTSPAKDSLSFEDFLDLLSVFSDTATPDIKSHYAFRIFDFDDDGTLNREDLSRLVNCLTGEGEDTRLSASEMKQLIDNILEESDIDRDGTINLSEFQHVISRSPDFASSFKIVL

Compound	Potency
CNc1nc(Nc2ccc(C(=O)N3CCOCC3)cc2OC)nc2[nH]cc(Cl)c12	inactive
C=C1CC[C@@H]2[C@](C)(CO)[C@H](O)CC[C@@]2(C)[C@@H]1CC(O)C1=CCOC1=O (some centres undefined)	inactive
c1ccc(-c2cnn3cc(-c4ccc(OCCN5CCOCC5)cc4)cnc23)cc1	inactive
C/C=C/C=C/C=C/C(=O)O[C@@H]1C=C(CO)C(O)(C(=O)OC)[C@@]2(C)CCCC(C)(C)C12 (some centres undefined)	inactive
COc1ccc2nccc(C(=O)CC[C@@H]3CCN(CC#Cc4cc(F)cc(F)c4F)C[C@@H]3C(=O)O)c2c1	inactive
O=C(c1c(F)ccc(NS(=O)(=O)N2CC[C@@H](F)C2)c1F)c1c[nH]c2ncc(-c3cnc(C4CC4)nc3)cc12	inactive
CCn1c(=O)c(-c2ccc(Cl)cc2Cl)cc2cnc(Nc3ccc(N4CCNCC4)c(F)c3)nc21	inactive
COC1CC(O[C@H]2CC[C@]3(C)C4CC[C@@]5(C)C(=O)[C@]4(CC[C@@H]3C2)CC[C@@H]5C2=CC(=O)OC2)OC(C)C1OC1OC(COC2OC(CO)C(O)C(O)C2O)C(O)C(O)C1O (some centres undefined)	inactive
C=CC(C)(O)CC[C@@H]1[C@@]2(C)CCCC(C)(C)C2CC[C@@]1(C)O (some centres undefined)	inactive
CCCOc1ccc(CCc2nc3cc(-c4c(C)noc4C)ccc3n2CCN2CCOCC2)cc1	inactive
O=C(NCc1ccccc1-c1ccccc1C(=O)NCCc1ccccn1)OCc1ccccc1	inactive
C/C=C/C=C/C(=O)O[C@@H]1C=C2COC(=O)[C@]2(O)[C@@]2(C)CCCC(C)(C)[C@H]12	inactive
C/C=C\NC(=O)C1NC(=O)C(CC(N)=O)NC(=O)C(NC(=O)C(=O)C(C)CC)Cc2ccc(O)c(c2)-c2cccc3c2NC(=O)C3(O)C1O (centres undefined)	inactive
CCOC(=O)c1cnc2ccc(-c3cncc(NS(=O)(=O)c4ccccc4)c3)cn12	inactive
COC(CCc1ccc(O)cc1)CC(=O)CCc1ccc(O)cc1 (centres undefined)	inactive
CN1CCc2cc3c(cc2C(=O)Cc2cc4c(cc2C1)OCO4)OCO3	inactive
C=C1C(=O)O[C@@H]2C=C(COC(C)=O)CC/C=C(\CO)CC[C@@H]12	inactive
CCC(CC)C(=O)OC12C(OC(=O)C(C)C)C(C)C3(O)C(C=C(CO)CC4(O)C(=O)C(C)=CC43)C1C2(C)C (centres undefined)	inactive
Cn1ncnc1[C@H]1c2n[nH]c(=O)c3cc(F)cc(c23)N[C@@H]1c1ccc(F)cc1	inactive
O=c1[nH]cnc2c([C@@H]3N[C@H](CO)[C@@H](O)[C@H]3O)c[nH]c12	inactive

Compound	Potency
CC(=O)OC1[C@H]2[C@@H](C[C@@H](C)[C@@H]3C=CC(=O)[C@@]13C)OC(=O)[C@@H]2C (some centres undefined)	inactive
CC[C@H](C)/C=C(C)/C=C/C1=CC2=CC(=O)[C@]3(C)OC(=O)[C@@H](C(C)=O)[C@@H]3C2=CO1	inactive
O=C(c1ccc(F)cc1)N1CCCC(c2nc(-c3ccc(F)cc3)no2)C1 (centres undefined)	inactive
O=c1cc(NCCCN[C@@H]2CCOc3c(Br)cc(Br)cc32)[nH]c2ccsc12	inactive
CCCC(=O)C1(c2ccccc2)CCN(C(=O)[C@@H](Cc2ccc(OC)cc2)NC(=O)[C@@H](N)Cc2cncn2C)CC1	inactive
C=C(COC(=O)C(O)C(O)CN)C12OC1C1(C)C(=CC2=O)C(O)C(O)CC1C (centres undefined)	inactive
CC(C)NC(=O)N1CC[C@H](N=C2Nc3cc(F)ccc3N(CC(F)F)c3ccc(Cl)cc32)C1	inactive
CCn1nc(C2CCN(C(=O)CCO)CC2)nc1-c1cnc(N)c(-c2nnc(C(C)(C)C)o2)n1	inactive
COc1cc(O)cc(/C=C/c2cccc(O)c2)c1	inactive
O=C(Nc1ccc(-c2ccc(Cl)c(Cl)c2)cc1)C1=C(O)c2ccccc2S(=O)(=O)N1	inactive
COc1cc(OC)c(NC(=O)c2ccc(Cc3cc4c(cc3C)C(C)(C)CCC4(C)C)o2)c(OC)c1	inactive
Cc1ccc(OC[C@H](O)[C@H](C)NC(C)C)c2c1CCC2	inactive
CN1CC2CN(c3ccc4oc5ccccc5c(=O)c4c3)CC2C1 (centres undefined)	inactive
Clc1ncoc1-c1c[nH]c2ccccc12	inactive
COc1ccc(CNCc2cccc3ccccc23)cc1	inactive
CC(C)(C)c1ccc(NC(=O)N2CCN(c3ncccc3Cl)CC2)cc1	inactive
COC(=O)C1=COC(O[C@@H]2O[C@H](CO[C@@H]3O[C@H](COC(=O)/C=C\c4ccc(O)cc4)[C@@H](O)[C@H](O)[C@H]3O)[C@@H](O)[C@H](O)[C@H]2O)C2C(CO)=CCC12 (some centres undefined)	inactive
Cc1ccc(C)c(-c2cc(C(F)(F)F)nn2-c2ccc(S(N)(=O)=O)cc2)c1	inactive
CN1C(=O)c2sccc2N(C)c2nc(Nc3ccc(S(N)(=O)=O)cc3)ncc21	inactive

Source: PubChem BioAssay (NCATS)
